This passage reports Potency and outcome results from PubChem BioAssay (Tox21).

In experiment [1] the target is Aryl hydrocarbon receptor (Homo sapiens) (UniProt P35869). As to the kind of experiment: qHTS assay to identify small molecule that activate the aryl hydrocarbon receptor (AhR) signaling pathway (AID 743085).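 Also: HG2L7.5c1 human HepG2 liver cells with stably integrated DRE-driven firefly reporter; series mostly up to about 70 µM; nearly all actives have a fitted effect of over 15% in size.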 An outline of the steps: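 Reporter assay in engineered HepG2 line HG2L7.5c1, whose plasmid carries twenty dioxin responsive elements upstream of firefly luciferase. Treatment lasted 24 h at 37C; ONE-Glo luminescence gauged induction.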
Sequence of Aryl hydrocarbon receptor (Homo sapiens) (P35869 whole entry, looked up): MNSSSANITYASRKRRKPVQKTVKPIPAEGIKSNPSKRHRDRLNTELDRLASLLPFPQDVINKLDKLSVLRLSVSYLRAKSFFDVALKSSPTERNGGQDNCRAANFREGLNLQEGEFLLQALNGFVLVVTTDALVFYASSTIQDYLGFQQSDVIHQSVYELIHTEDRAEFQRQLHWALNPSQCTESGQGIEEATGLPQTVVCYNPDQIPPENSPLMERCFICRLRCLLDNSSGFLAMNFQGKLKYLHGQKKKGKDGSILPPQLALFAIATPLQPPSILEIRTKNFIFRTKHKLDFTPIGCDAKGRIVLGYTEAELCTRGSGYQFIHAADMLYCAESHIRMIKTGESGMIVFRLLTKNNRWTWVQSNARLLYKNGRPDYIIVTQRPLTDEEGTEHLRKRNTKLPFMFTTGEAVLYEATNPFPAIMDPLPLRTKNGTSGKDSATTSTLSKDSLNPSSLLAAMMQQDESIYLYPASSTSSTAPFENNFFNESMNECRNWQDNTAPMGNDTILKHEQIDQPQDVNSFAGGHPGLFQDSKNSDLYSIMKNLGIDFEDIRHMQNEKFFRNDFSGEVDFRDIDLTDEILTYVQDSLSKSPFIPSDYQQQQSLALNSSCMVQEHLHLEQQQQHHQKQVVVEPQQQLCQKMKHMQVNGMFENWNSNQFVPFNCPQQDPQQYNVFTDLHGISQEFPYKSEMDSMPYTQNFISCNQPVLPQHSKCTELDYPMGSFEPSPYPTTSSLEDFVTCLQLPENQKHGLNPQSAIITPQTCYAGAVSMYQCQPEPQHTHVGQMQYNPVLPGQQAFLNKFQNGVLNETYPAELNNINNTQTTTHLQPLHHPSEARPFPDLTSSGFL
On the technique in general: In qHTS, concentration-response curves come from the screen itself.

Experiment [2] can be described thus: qHTS assay to identify small molecule that activate the aryl hydrocarbon receptor (AhR) signaling pathway - cell viability counter screen (AID 743086).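 Also: HepG2 liver cells carrying the AhR DRE luciferase reporter; series mostly up to about 70 µM; nearly all actives have a fitted effect of over 45% in size.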 An outline of the steps: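 HepG2-AhR-luc (HG2L7.5c1) cells, 4000/well, treated 24 h at 37 C with compound; viability measured as CellTiter-Fluor fluorescence after 30 min in the same wells as the luciferase read.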

The target of experiment [3] is Peroxisome proliferator-activated receptor gamma (Homo sapiens) (UniProt P37231). As to the kind of experiment: qHTS assay to identify small molecule agonists of the peroxisome proliferator-activated receptor gamma (PPARg) signaling pathway (AID 743094; active = well fitted activation curve with a large enough effect in the signal ratio in the repeat runs, not every such curve was filed as active; the % refers to the signal ratio). An outline of the steps:
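Cell-based bla reporter, HEK293H background, PPARg-driven UAS. Pre-incubation 5 h, 37C, 5% CO2. Compound 17 h, 37C. Substrate 1 h RT; fluorescence.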

The target is the same in experiment [4]. Put plainly: qHTS assay to identify small molecule antagonists of the peroxisome proliferator-activated receptor gamma (PPARg) signaling pathway (AID 743191; calls by dose curve; also: nearly all actives have a fitted effect of over 30% in size; also: potency is read from the fitted curve at half-maximal effect). An outline of the steps:
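GeneBLAzer PPARg UAS-bla HEK293H cells, 5 h post-plating, exposed to compounds 17 h at 37C. LiveBLAzer B/G FRET substrate added for 1 h at room temperature; beta-lactamase reporter read by fluorescence intensity.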

Experiment [5] is described as follows: qHTS assay to identify small molecule antagonists of the peroxisome proliferator-activated receptor gamma (PPARg) signaling pathway - cell viability counter screen (AID 743194). Also: nearly all actives have a fitted effect of over 55% in size. An outline of the steps: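 Cytotoxicity counter screen in PPARg-bla HEK293H cells, same wells as reporter assay. Compounds plus 50 nM rosiglitazone (final) for 17 h at 37 C, then viability read by CellTiter-Glo luminescence.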

Experiment [6] is described as follows: qHTS assay for small molecule agonists of the antioxidant response element (ARE) signaling pathway - cell viability counter screen (AID 743203; calls by dose curve; also: nearly all actives have a fitted effect of over 55% in size). An outline of the steps: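 Measured in the same wells as the beta-lactamase ARE reporter, this read-out is CellTiter-Glo luminescence from HepG2 ARE-bla cells given compounds for 16 hrs.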
Experiment [7] can be described thus: qHTS assay for small molecule activators of the heat shock response signaling pathway - cell viability counter screen (AID 743209). Also: nearly all actives have a fitted effect of over 50% in size. An outline of the steps: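 Same-well multiplex: after 2.5 h room-temperature incubation with LiveBLAzer B/G substrate and fluorescence reading, CellTiter-Glo reagent was added to HSE-bla HeLa cells that had received compound for 5 h at 37 C; luminescence read after 30 min.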

Experiment [8] in a line: qHTS assay to identify small molecule agonists of the peroxisome proliferator-activated receptor delta (PPARd) signaling pathway - cell viability counter screen (AID 743211). Also: nearly all actives have a fitted effect of over 55% in size. An outline of the steps:
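Multiplexed format: after the 2 h room-temperature LiveBLAzer B/G FRET step, CellTiter-Glo was added to the same wells. Luminescence after 30 min gave cell viability; compound exposure was 17 h at 37C.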

Experiment [9] deals with Peroxisome proliferator-activated receptor delta (Homo sapiens) (UniProt Q03181). Put plainly: qHTS assay to identify small molecule agonists of the peroxisome proliferator-activated receptor delta (PPARd) signaling pathway (AID 743212; calls by dose curve). An outline of the steps:
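Tox21 library screened in GeneBLAzer PPARd UAS-bla HEK293H cells. After compound treatment at 37 C, a FRET-based beta-lactamase substrate was applied for 2 h and fluorescence recorded.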

The target of experiment [10] is Bile acid receptor (Homo sapiens) (UniProt Q96RI1). Put plainly: qHTS assay to identify small molecule antagonists of the farnesoid-X-receptor (FXR) signaling pathway (AID 743217; active = well fitted inhibition curve with a large enough effect in the signal ratio in the repeat runs, not every such curve was filed as active; the % refers to the signal ratio). An outline of the steps:
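FRET fluorescence after 2 h room-temperature LiveBLAzer loading gives the readout. Prior step: FXR-bla HEK 293T cells, seeded and incubated 5 h, received test compounds plus 50 uM final CDCA for 16 h at 37 °C.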

Experiment [11] can be described thus: qHTS assay to identify small molecule agonists of the farnesoid-X-receptor (FXR) signaling pathway - cell viability counter screen (AID 743218). Also: nearly all actives have a fitted effect of over 45% in size. An outline of the steps: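 Readout: CellTiter-Glo luminescence, 30 min RT, multiplexed after the FXR-bla FRET reading. HEK 293T FXR-UAS-bla cells received compound 5 h post-plating and were incubated 16 h at 37 C.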

Experiment [12] concerns the target Bile acid receptor (Homo sapiens) (UniProt Q96RI1). Put plainly: qHTS assay to identify small molecule agonists of the farnesoid-X-receptor (FXR) signaling pathway (AID 743220; active = well fitted activation curve with a large enough effect in the signal ratio in the repeat runs, not every such curve was filed as active; the % refers to the signal ratio). An outline of the steps:
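FXR-UAS-bla HEK 293T cells carrying a UAS-driven beta-lactamase reporter were plated for 5 h at 37C/5% CO2, then exposed to DMSO-dissolved Tox21 10K compounds for 16 h at 37C. A LiveBLAzer B/G FRET substrate was loaded for 2 h at room temperature before fluorescence reading.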

The nature of experiment [13]: qHTS assay to identify small molecule antagonists of the farnesoid-X-receptor (FXR) signaling pathway - cell viability counter screen (AID 743221; active = well fitted cell-killing curve with a large enough effect in the repeat runs, not every such curve was filed as active; also: nearly all actives have a fitted effect of over 50% in size). An outline of the steps: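 CellTiter-Glo, 30 min RT, luminescence; same wells as the LiveBLAzer FRET read. Cells: FXR-UAS-bla HEK 293T. Treatment: compound with chenodeoxycholic acid 50 uM final, 16 h at 37 C.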
Experiment [14] has as its target Vitamin D3 receptor (Homo sapiens) (UniProt P11473). As to the kind of experiment: qHTS assay to identify small molecule agonists of the vitamin D receptor (VDR) signaling pathway (AID 743222; calls by dose curve). An outline of the steps:
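Following 4 h attachment at 37C, VDR-bla cells (2,000 per well) received DMSO-dissolved compounds or controls. After 16 h incubation, LiveBLAzer B/G FRET substrate was added and fluorescence read 2 h later at room temperature.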

Experiment [15] has the same target. Put plainly: qHTS assay to identify small molecule antagonists of the vitamin D receptor (VDR) signaling pathway (AID 743223; active = well fitted inhibition curve with a large enough effect in the signal ratio in the repeat runs, not every such curve was filed as active; the % refers to the signal ratio). An outline of the steps: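 After VDR-bla cells are plated and left 4 h at 37C, DMSO-dissolved compounds and 3 nM (final) calcitriol agonist are added. Incubation continues 16 h at 37C; FRET beta-lactamase substrate then develops 2 h at room temperature.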

Experiment [16] is described as follows: qHTS assay for small molecule agonists of the antioxidant response element (ARE) signaling pathway (AID 743202; active = well fitted activation curve with a large enough effect in the signal ratio in the repeat runs, not every such curve was filed as active; the % refers to the signal ratio; also: potency is read from the fitted curve at half-maximal effect). An outline of the steps:
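HepG2 ARE-bla cells; 16 h treatment at 37 C; FRET-based beta-lactamase fluorescence read after 2 h substrate incubation at room temperature.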

A short description of experiment [17]: qHTS assay to identify small molecule antagonists of the peroxisome proliferator-activated receptor delta (PPARd) signaling pathway - cell viability counter screen (AID 743213). Also: nearly all actives have a fitted effect of over 50% in size. An outline of the steps:
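PPARd-bla HEK293H cells were treated with compounds plus agonist L165041 (300 nM final) for 17 h at 37 C. Viability was then read in the same wells by CellTiter-Glo luminescence after 30 min at room temperature.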

Experiment [18] deals with Peroxisome proliferator-activated receptor delta (Homo sapiens) (UniProt Q03181). Put plainly: qHTS assay to identify small molecule antagonists of the peroxisome proliferator-activated receptor delta (PPARd) signaling pathway (AID 743215; active = well fitted inhibition curve with a large enough effect in the signal ratio in the repeat runs, not every such curve was filed as active; the % refers to the signal ratio;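 also: cells stimulated with agonist L165041 at 300 nM final during compound exposure; series mostly up to about 62 µM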). An outline of the steps: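 Fluorescence from cleaved LiveBLAzer B/G FRET substrate (2 h, room temperature) reports PPARd-driven beta-lactamase in HEK293H UAS-bla cells. Cells had been treated 17 h at 37 C with compound plus 300 nM final L165041.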
Sequence of Peroxisome proliferator-activated receptor delta (Homo sapiens) (Q03181 whole entry, looked up): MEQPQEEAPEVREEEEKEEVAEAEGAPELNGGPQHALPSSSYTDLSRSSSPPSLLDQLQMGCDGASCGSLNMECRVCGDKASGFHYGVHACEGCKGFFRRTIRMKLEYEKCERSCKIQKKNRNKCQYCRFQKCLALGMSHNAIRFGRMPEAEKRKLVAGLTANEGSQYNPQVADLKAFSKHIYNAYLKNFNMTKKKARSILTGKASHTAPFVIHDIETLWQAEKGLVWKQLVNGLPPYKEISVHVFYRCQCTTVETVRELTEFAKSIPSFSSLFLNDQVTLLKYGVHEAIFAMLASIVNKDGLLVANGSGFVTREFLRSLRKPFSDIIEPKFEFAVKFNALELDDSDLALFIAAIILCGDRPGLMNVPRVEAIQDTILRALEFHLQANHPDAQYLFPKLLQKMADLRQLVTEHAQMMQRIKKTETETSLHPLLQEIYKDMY

Experiment [19] is described as follows: qHTS assay for small molecule activators of the heat shock response signaling pathway (AID 743210; active = well fitted activation curve with a large enough effect in the signal ratio in the repeat runs, with a control signal flat, not every such curve was filed as active; the % refers to the signal ratio;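 also: HeLa cells with beta-lactamase reporter driven by heat shock elements; series mostly up to about 63 µM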). An outline of the steps:
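Following overnight attachment, HSE-bla HeLa cells received test compounds for 5 h at 37 C; beta-lactamase activity was then detected via FRET substrate fluorescence.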

Experiment [20] can be described thus: qHTS assay to identify aromatase inhibitors - cell viability counter screen (AID 743084).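 Also: cells stimulated with testosterone during compound exposure; nearly all actives have a fitted effect of over 55% in size.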

Structures are written as SMILES. Inconclusive results are not listed. Unmarked numbers belong to inactive results. The source made the active and inactive calls. Unless noted, calls follow the shape of the dose curve; as a rule, active = well fitted curve in the direction sought with a large enough effect in the repeat runs; inconclusive = weak or mixed curves; inactive = no such curve, though single readings can be large; an effect the other way counts as inactive or inconclusive.

Sequence of Vitamin D3 receptor (Homo sapiens) (P11473 whole entry, looked up): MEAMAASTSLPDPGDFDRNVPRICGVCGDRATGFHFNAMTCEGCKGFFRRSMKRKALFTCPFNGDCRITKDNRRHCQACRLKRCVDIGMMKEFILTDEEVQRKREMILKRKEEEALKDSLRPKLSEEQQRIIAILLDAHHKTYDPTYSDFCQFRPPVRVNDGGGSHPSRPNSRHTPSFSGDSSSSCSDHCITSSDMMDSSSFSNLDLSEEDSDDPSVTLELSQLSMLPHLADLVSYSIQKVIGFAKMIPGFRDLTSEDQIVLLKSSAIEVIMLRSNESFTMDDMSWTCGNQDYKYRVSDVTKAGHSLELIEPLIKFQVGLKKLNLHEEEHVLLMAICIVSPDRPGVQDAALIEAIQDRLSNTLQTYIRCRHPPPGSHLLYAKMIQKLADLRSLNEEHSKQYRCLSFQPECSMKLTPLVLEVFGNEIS
Sequence of Bile acid receptor (Homo sapiens) (Q96RI1 whole entry, looked up): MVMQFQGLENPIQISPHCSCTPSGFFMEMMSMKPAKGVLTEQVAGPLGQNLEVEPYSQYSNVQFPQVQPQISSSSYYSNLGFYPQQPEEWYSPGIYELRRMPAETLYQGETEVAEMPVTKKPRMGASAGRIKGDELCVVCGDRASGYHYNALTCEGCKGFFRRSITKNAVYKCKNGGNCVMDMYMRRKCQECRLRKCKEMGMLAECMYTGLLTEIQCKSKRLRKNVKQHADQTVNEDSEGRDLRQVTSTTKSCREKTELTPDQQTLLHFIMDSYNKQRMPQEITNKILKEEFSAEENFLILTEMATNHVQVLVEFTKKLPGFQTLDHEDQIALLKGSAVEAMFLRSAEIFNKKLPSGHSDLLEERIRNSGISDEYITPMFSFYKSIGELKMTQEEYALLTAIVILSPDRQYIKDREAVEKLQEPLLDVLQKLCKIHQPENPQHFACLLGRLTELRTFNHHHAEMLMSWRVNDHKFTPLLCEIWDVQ
Sequence of Peroxisome proliferator-activated receptor gamma (Homo sapiens) (P37231 whole entry, looked up): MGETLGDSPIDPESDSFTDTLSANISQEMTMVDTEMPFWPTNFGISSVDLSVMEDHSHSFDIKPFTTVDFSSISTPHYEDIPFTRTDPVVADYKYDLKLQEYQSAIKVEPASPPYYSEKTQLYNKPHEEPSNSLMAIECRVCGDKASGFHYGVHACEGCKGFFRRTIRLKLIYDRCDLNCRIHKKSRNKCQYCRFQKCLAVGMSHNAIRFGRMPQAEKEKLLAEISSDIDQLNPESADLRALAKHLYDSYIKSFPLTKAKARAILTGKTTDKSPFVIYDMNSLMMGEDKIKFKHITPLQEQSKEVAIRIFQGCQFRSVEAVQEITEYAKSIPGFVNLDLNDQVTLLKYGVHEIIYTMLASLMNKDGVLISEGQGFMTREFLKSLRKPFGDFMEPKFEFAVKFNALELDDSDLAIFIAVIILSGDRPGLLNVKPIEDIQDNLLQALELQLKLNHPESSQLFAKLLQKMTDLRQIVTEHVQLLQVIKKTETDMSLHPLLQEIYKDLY

Consider `C=C(C)C(=O)OCc1ccccc1`, for which the Potency result in [1], in experiment [2], in experiment [4], in [10], in experiment [11] and in experiment [12] was “inactive” throughout. Further, the molecule was classed as inactive in [3], in experiment [5], in experiment [6], in experiment [7], in experiment [8] and in [9]. For the same molecule, the molecule was classed as inactive in [13], in experiment [14] and in experiment [15].
For the molecule `CC(C)C(=O)OCc1cccc(OC(=O)[C@@H]2N3C(=O)[C@@H](NC(=O)Cc4ccccc4)[C@H]3SC2(C)C)c1`, the Potency entry in experiment [4], in experiment [16] and in [11] was “inactive” in each case. Further, the result in experiment [5], in experiment [6], in experiment [8], in [9], in experiment [17] and in [18] was inactive. Besides, the molecule was called inactive in experiment [13] and in [15].
With `Cc1ccccc1N=O`, the Potency entry in experiment [2], in [10], in experiment [11] and in experiment [12] was “inactive” in each case. Besides, the molecule was called inactive in experiment [5], in experiment [6], in experiment [7], in experiment [19], in experiment [8] and in [9]. The result in experiment [17], in experiment [13], in [14] and in [15] was inactive.
Regarding `Oc1ccccc1-c1nnco1`, the result in experiment [5], in [6], in [7], in experiment [19], in [8] and in experiment [13] was inactive. Moreover, the result in [14] and in experiment [15] was inactive. Further, the Potency result in experiment [11] is “inactive”.
Regarding `O=C1CC(c2ccc(Cl)cc2)CC(=O)N1`, the Potency result in [4], in [16], in experiment [10], in experiment [11] and in experiment [12] was “inactive” each time. Further, the molecule was classed as inactive in experiment [5], in experiment [6], in experiment [7], in experiment [8], in experiment [9] and in [18]. In addition, the result in experiment [13] and in experiment [15] was inactive.
`O=C(NCC(O)CO)c1c(I)c(C(=O)NCC(O)CO)c(I)c(N(CCO)C(=O)CO)c1I` (stereo unspecified): the Potency result in experiment [2], in experiment [10] and in [12] was “inactive” each time. The call in [5], in experiment [6], in experiment [7], in [19], in [8] and in experiment [17] was inactive. Besides, in experiment [13], the outcome was inactive.
Turning to `O=C(OCC(O)CO)c1ccccc1Nc1ccnc2c(C(F)(F)F)cccc12` (stereo unspecified), the Potency was 16.8 µM (active) in experiment [4] and 26.6 µM (active) in experiment [16]. The outcome in experiment [5], in [6], in experiment [7], in experiment [8], in [17] and in experiment [13] was inactive. In addition, the molecule was called inactive in [14] and in experiment [15]. For the same molecule, the Potency result in experiment [11] and in experiment [12] was “inactive” in each case.
Consider `COCCc1ccc(OCC2CO2)cc1` (stereo unspecified), for which the call in experiment [5], in [6], in experiment [7], in experiment [8], in experiment [17] and in experiment [18] was inactive. The molecule was called inactive in experiment [13], in [14] and in experiment [15]. The Potency entry in experiment [11] was “inactive”.
With `CC(C)(C)c1n[nH]c(=S)n(N)c1=O`, the Potency entry in [20], in experiment [2], in experiment [16] and in [11] was “inactive” in each case. In addition, the molecule was called inactive in [5], in [6], in [7], in [19], in experiment [8] and in experiment [17]. Moreover, the result in experiment [13] and in experiment [14] was inactive.
